Experimental findings from PubChem BioAssay (EPA / NIEHS) are described below.

The source made the active and inactive calls. The calls were made as follows: active = hit-call score of the fitted dose curve at least 0.9, where 1 is the maximum; inactive = score below 0.9.

A short description of one assay: ATG_EGR_CIS: Attagene CIS-FACTORIAL HepG2 Assay for human Early Growth Response 1 (EGR1) (AID 2282938). Particulars: HepG2 Attagene CIS-FACTORIAL EGR reporter mRNA; actives raise or lower the signal. Summed up:
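Fluorescent capillary-electrophoresis signal of reporter cDNA fragments serves as read-out. HepG2 cells bear transiently transfected cis-promoter reporter units and are exposed 24 h; gain- or loss-of-signal is fitted against DMSO.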
In the case of `Nc1ccc2c(c1)C(=O)c1ccccc1C2=O`, the outcome was inactive.

As for `CC(=O)C(C)=CC1C(C)=CCCC1(C)C` (stereo not given), the compound was called inactive.

As for `CCCCCCC(=O)OCC`, the call was inactive.

`CCCCN(CCCC)CCCC`: the compound was classed as inactive.

With `Cc1nc(C)nc(N2C[C@@H](C)N(c3ccnc([C@@H](C)O)n3)[C@@H](C)C2)n1`, the outcome was inactive.

In the case of `CC(=O)OCCOCCOCCOC(C)=O`, the outcome was inactive.

On to `CCOC(=O)CCC(=O)OCC`, for which the result was inactive.

On to `CC(=O)Oc1ccccc1C(=O)O`, for which the call was inactive.

On to `CC(=O)OC/C=C(\C)CCC=C(C)C`, for which the compound was called inactive.

As for `CC(C)c1ccc(C(=O)N=C(N)N)cc1S(C)(=O)=O`, the compound was classed as inactive.

Regarding `Cc1ccc(Cl)cc1`, the result was inactive.

Take `C[Si]1(C)O[Si](C)(C)O[Si](C)(C)O[Si](C)(C)O1`: the compound was classed as inactive.

For `C=CCc1ccc(O)c(OC)c1`, the compound was called inactive.

The AC50 is the concentration giving half of the maximal activity seen. As for `COc1cccc2c1C(=O)c1c(O)c3c(c(O)c1C2=O)C[C@@](O)(C(=O)CO)C[C@@H]3O[C@H]1C[C@H](N)[C@H](O)[C@H](C)O1`, the AC50 was 2.04 µM (active).

As to `Cc1cccc(C)c1O`, the compound was called inactive.

In the case of `CCCCCC(=O)O`, the call was inactive.

With `Oc1ccc2ccccc2c1N=Nc1ccccc1`, the outcome was inactive.

Turning to `NS(=O)(=O)c1cc2c(cc1Cl)NCNS2(=O)=O`, the compound was classed as inactive.

On to `Cc1ccccc1Cl`, for which the result was inactive.

As for `COc1ccc2c(c1)c(CC(=O)O)c(C)n2C(=O)c1ccc(Cl)cc1`, the call was inactive.

`Cc1cccc(Nc2cc(Cl)nc(SCC(=O)O)n2)c1C`: the call was inactive.

Turning to `CCOC(=O)C(C)(C)Oc1ccc(Cl)cc1`, the outcome was inactive.

Regarding `CCCCOC(=O)CCCCCCCCC(=O)OCCCC`, the call was inactive.

Regarding `CCc1c(C(=O)NN2CCCCC2)nn(-c2ccc(Cl)cc2Cl)c1-c1ccc(Br)cc1`, the AC50 was 3.12 µM (active).

In the case of `Oc1ccc2c(c1)OC[C@@H](N1CCC(O)(c3ccc(F)cc3)CC1)[C@H]2O`, the AC50 was 50 µM (active).

For the compound `O=C(O)CCCCC(=O)O`, the call was inactive.

With `CCCCCCCCCCCCCCCCCC(=O)O`, the outcome was inactive.

For the compound `CCCCCCCCCCCC(=O)OC`, the outcome was inactive.

`O=C(N[C@@H](Cc1ccccc1)[C@@H](O)C(=O)N1C[C@@H](O)[C@@H](O)C1)c1cc2cc(Cl)ccc2[nH]1`: the call was inactive.

Regarding `CCCCCCCC=O`, the result was inactive.

The next assay in a line: ATG_M_19_CIS: Attagene CIS-FACTORIAL HepG2 Assay for M19 Transcription Factor (Internal Marker) (AID 2282939). Conditions: HepG2 Attagene CIS-FACTORIAL M19 internal marker reporter; actives raise or lower the signal. Put shortly: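 Transfect HepG2 with MRTU reporter library → dose chemical, 24 h → isolate total RNA, reverse-transcribe with oligo(dT) → PCR, 6-FAM label, HpaI cut (2 h, 37 C) → capillary electrophoresis. Bidirectional fit vs DMSO.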
Consider `CC(=O)C(C)=CC1C(C)=CCCC1(C)C` (stereo not given), for which the compound was classed as inactive.

As to `CC(=O)OC/C=C(\C)CCC=C(C)C`, the compound was called inactive.

For `CC(C)c1ccc(C(=O)N=C(N)N)cc1S(C)(=O)=O`, the compound was called inactive.

Turning to `Cc1ccc(Cl)cc1`, the result was inactive.

Take `COc1cccc2c1C(=O)c1c(O)c3c(c(O)c1C2=O)C[C@@](O)(C(=O)CO)C[C@@H]3O[C@H]1C[C@H](N)[C@H](O)[C@H](C)O1`: the call was inactive.

Consider `Oc1ccc2ccccc2c1N=Nc1ccccc1`, for which the compound was called inactive.

With `NS(=O)(=O)c1cc2c(cc1Cl)NCNS2(=O)=O`, the call was inactive.

Turning to `COc1ccc2c(c1)c(CC(=O)O)c(C)n2C(=O)c1ccc(Cl)cc1`, the compound was called inactive.

For the compound `O=C(O)CCCCC(=O)O`, the result was inactive.

On to `CCCCCCCCCCCC(=O)OC`, for which the compound was called inactive.
